Compound activity as filed in PubChem.
ClpP mod: qHTS Assay for Activators of ClpP. ATP-dependent Clp protease proteolytic subunit (Bacillus subtilis (strain 168)), P80244. purified B. subtilis ClpP, FRET peptide cleavage, 20 min. Potency, µM (titrated, usually from 57.5 µM), inactives show at the highest dose activity change, negative = active. 340,000 tested, 1.9% active. AID 651965, 2013; active means well fitted falling curve with a large enough effect; inconclusive means small, poorly fitted or top-dose-only effect; inactive means no such curve, though single readings can be large or run the other way; further: potency means the concentration at half of the fitted maximal effect; the source files actives as falling curves though it sought activators and does not explain the sign; nearly all actives have a fitted effect of over 65% in size
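FRET quenching reversal measured ClpP activation: 10 microg/mL B. subtilis ClpP at pH 8 with the FRET-FV decapeptide, read at 430 nm after 320 nm excitation. The 20-min minus 0-min signal was scaled between DMSO/no-enzyme wells and ADEP (5.8 microM final).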
Pin1 inhibitor: human Pin1 inhibition | Pin1 FP peptide displacement, HiFluor488, 10 min | Potency, µM (top dose mostly 115 µM), for inactives: at the top dose activity, negative = inhibition, usual class: inhibitors | 390,000 tested, 0.009% active; active means well fitted inhibition curve with a large enough effect in the polarisation, with a control signal flat, not every such curve was filed as active; inconclusive means small, poorly fitted or top-dose-only effect, or effect the other way, or a change in a side signal; inactive means no such curve, though single readings can be large or run the other way; the % refers to the polarisation; further: potency means the concentration at half of the fitted maximal effect; on the % scale 0 is the no-effect control and ±100 the full control effect
IL-2 act: IL-2 activation; IL-2 activation reporter assay, cell-based qHTS; stimulated with anti-CD3/CD4/CD28 beads; in transgenic mouse T cells; 360,000 tested, 0.065% active; AID 652025; activation, % (series mostly up to about 46 µM); in the data active means activation above about 50%; inconclusive means mostly about 30% to 49%; further: 0% is about no effect
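First, unstimulated transgenic mouse T cells were exposed to compound for 60 min. Next, anti-CD3/anti-CD4-coated beads with anti-CD28 were added. Finally, after 18 h at 37 degrees C, EGFP and DsRed were imaged.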
PKM2 activator: PKM2 (human) enzyme activation; 260,000 tested, 0.34% active; P14618; purified PKM2, Kinase-Glo ATP luminescence, activation; response scale: 0% is enzyme alone, no compound; Potency, µM (top dose mostly 57.5 µM), inactives show top-dose activation, most hits filed as activators; AID 1631; further: potency means the concentration at half of the fitted maximal effect; on the % scale 0 is the no-effect control and ±100 the full control effect; nearly all actives have a fitted effect of over 55% in size
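Kinase-Glo luminescence reports ATP generated from ADP (0.1 mM) and PEP (0.5 mM) by purified hPK-M2 after 1 h at room temperature, pH 7.2 imidazole buffer; intermediate enzyme activity allows detecting inhibitors and activators.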
USP2a block: inhibitors of human ubiquitin-specific protease USP2a | O75604 | USP2 core, Ub-CHOP2 coupled fluorogenic reporter, 485/531 | Potency, µM (highest dose often 38.3 µM), inactives show at the top dose activity change, negative = inhibition, actives largely listed as inhibitors | 330,000 tested, 0.01% active | AID 463254;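 further: potency means the concentration at half of the fitted maximal effect; plate controls were DMSO wells for no effect and full inhibition by NEM control for full effect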
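Deubiquitinase activity read as fluorescence (485/531 nm) after Ub-CHOP2 cleavage activates the enterokinase reporter on its substrate; USP2 core 10nM, Ub-CHOP2 and substrate 25nM each, 30min compound preincubation then 60min RT; data normalized to NEM, curves fitted.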
Integrin act MD: activators of alpha7 integrin expression for muscular dystrophy; Potency, µM (doses to about 38.3 µM), for inactives: at the top dose activation, usual class: activators; 350,000 tested, 0.064% active; alpha7betagal myoblasts, beta-gal FDG fluorescence, 48 h;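 further: potency means the concentration at half of the fitted maximal effect; 100% = response of the positive control SU9516; nearly all actives have a fitted effect of over 60% in size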
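alpha7betagal+/- myoblasts (passage 13, 250/well) treated 48 h at 37C with compounds at 1:260 dilution of DMSO stock. Lysed, then beta-galactosidase activity read as FDG fluorescence (ex 480/em 540) after 30 min, with pre-read for autofluorescence.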
Numbers without * were called inactive; ? = inconclusive; / = no result given; ! = not active in a repeat; [ ] = another dose, or the depositor's remark. Compounds with a hit are over-represented: about 1.9% of the library has one in this group of screens. Unless noted, the call rests on the fitted dose curve; in most records, active means well fitted curve in the direction sought with a large enough effect; inconclusive means small, poorly fitted or top-dose-only effect, or another doubt; inactive means no such curve, though single readings can be large; an effect the other way counts as inactive or inconclusive.

SMILES	ClpP mod	Pin1 inhibitor	IL-2 act	PKM2 activator	USP2a block	Integrin act MD
CCOC(=O)c1ccc(Nc2nc(N)c3cc(OC)c(OC)cc3n2)cc1	31.6µM*!	2.0%	-0.2	/	-2.0%	-64.4%
O=C(c1nc2nc(-c3ccccc3)cc(C(F)(F)F)n2n1)N1CCOCC1	28.2µM*	-7.1%	-1.0	-2.0%	1.0%	13.0%
CCOc1ccc(S(=O)(=O)N2CCc3cc(OC)c(OC)cc3C2)cc1	1.1%	-14.8%	-0.4	15.8µM*	1.0%	-2.8%
Nc1ccc2nc(CCCCCCc3nc4ccc(N)cc4[nH]3)[nH]c2c1	/	-14.1%	4.8	12.6µM*	-15.1%	12.7%
O=C(Nc1ccon1)c1cnc2sccn2c1=O	20µM*	1.4%	-0.7	0.5%	1.4%	18.3%
O=C(NCc1nnc2c(C(F)(F)F)cc(Cl)cn12)c1ccco1	-24.0%	-5.9%	-3.3	14.1µM*	2.1%	12.9%
COC(=O)C1=C(C(=O)OC)[C@@H]2N(Cc3ccccc3)c3ccccc3[C@@]23C[C@@H](C(=O)OC)N(C(=O)c2ccco2)C3=N1	/	/	/	-5.0%[11.5 µM]	/	/
COC(=O)C1=C(C(=O)OC)[C@@H]2N(C)c3ccccc3[C@@]23C[C@@H](CO)N(C(=O)c2cc(C)oc2C)C3=N1	/	/	/	-3.6%[11.5 µM]	/	/
CCOc1ccccc1N1CCN(c2nc(N)c(C#N)c(CC#N)c2C#N)CC1	-6.7%	?	-0.7	-13.6%	-0.6%	-5.6%
COC(=O)c1ccc(NC(=O)COc2ccccc2C(=O)Nc2ccccc2)cc1	5.1%	/	/	/	/	/
CCOC(=O)c1ccc(-c2ccc(/C=C(\C#N)C(=O)NCc3cccs3)o2)cc1	-1.2%	?	60.9*	-9.4%	3.1%	?
COCCNC(=O)c1ccc2c(=O)n(CCc3ccccc3)c(SCC(=O)CC(=O)OC)nc2c1	-5.4%	29.3%	/	/	/	/
Cc1ccc(/C=C/c2nnc(-c3cccs3)o2)cc1	8.91µM*	1.1%	-0.3	-2.7%	1.7%	19.9%
O=C(O)c1ccc2c(c1)OCCO2	-1.0%	4.0%	0.5	2.9%	-0.3%	10.6%
O=C(NCc1cccnc1)c1nn(-c2ccc(F)cc2)nc1CO	25.1µM*	2.6%	/	/	/	/
O=c1[nH]c2ccc(S(=O)(=O)N3CCN(S(=O)(=O)c4ccc5c(c4)OCCO5)CC3)cc2[nH]c1=O	/	1.1%	/	/	/	/
Cc1ccc(NC2=CC(=O)CC(C)(C)C2)cc1Cl	/	4.4%	-0.5	/	-2.2%	15.0%
O=C1C(Cl)=C(NC2CCc3ccccc32)C(=O)c2ncccc21 (stereo unspecified)	/	/	/	4.3%	/	/
Clc1cccc(Cl)c1CSc1cc2c(nn1)-c1ccccc1CC2	0.9%	-4.6%	50.7*	1.9%	-2.3%	17.0%
Cc1cc(C)c2c(C)ccnc2c1	4.1%	/	/	/	/	/
COc1ccccc1Nc1nc2cc(C)ccc2cc1C#N	/	-0.2%	-0.4	-1.2%	2.3%	2.7%
Cc1c(-c2ccccc2)[n+](=O)c(-c2ccco2)c(C)n1[O-]	28.2µM*	2.1%	-1.4	-3.7%	3.0%	4.2%
CCCc1nc2sc3ccccc3c(=O)c2c(=O)n1Cc1ccco1	-1.8%	?	0.6	14.1µM*	-0.3%	-10.5%
CCN(CC)C(=O)CSc1nc2nc(C)cc(C)c2c(=O)[nH]1	25.1µM*	1.6%	-2.3	0.4%	-1.2%	-2.1%
CCOC(=O)Cn1c(-c2cccs2)cc2cc(Cl)ccc21	22.4µM*	3.9%	/	/	/	/
SMILES	ClpP mod	Pin1 inhibitor	IL-2 act	PKM2 activator	USP2a block	Integrin act MD
O=C(OCC#CCSc1nnc(-c2cccc3ccccc23)o1)c1cc(F)c(F)c(F)c1	/	0.3%	/	/	/	/
COc1ccc(C2Nc3ccccc3C(=O)N2Cc2cccc3ccccc23)cc1COc1ccc(NC(C)=O)cc1 (stereo unspecified)	/	32.0%	/	/	/	/
CCOc1ccc(NC(=O)/C=C/c2ccccc2)c([N+](=O)[O-])c1	-1.0%	?	3.1	-13.2%	3.9%	8.0%
COC(=O)c1cc(Cc2ccc(N)c(C(=O)OC)c2)ccc1N	28.2µM*	?	0.3	-6.7%	1.8%	1.7%
c1csc(-c2nnc3ccccn23)c1	?	-2.6%	-2.6	5.3%	-1.6%	39.6%[7.66 µM]
Cc1cc(C2C(C#N)=C(N)Oc3n[nH]c(C)c32)c(C)s1 (stereo unspecified)	17.8µM*	0.5%	-0.1	9.9%	0.2%	-39.4%
COc1ccc(C2C(C(=O)c3ccccc3)=C(C)Nc3nc4ccccc4n32)c(OC)c1 (stereo unspecified)	0.6%	-4.3%	-3.5	1.0%	3.9%	2.8%
COc1ccc(OC)c(/C=C2\C=Cc3ccccc32)c1	-16.2%	/	/	/	/	/
COc1ccc(-c2cc(C(F)(F)F)n3nc(C(=O)NCCCn4ccnc4)cc3n2)cc1	28.2µM*	2.9%	0.0	-6.5%	6.5%	-5.2%
COc1ccc(/C=C2\SC(=S)N(CCCC(=O)Nc3cc(C)on3)C2=O)cc1OC	-10.3%	?	17.4	3.1%	0.2%	12.7%
Cc1cc(C)c2cc(C#N)c(N3CCCC3)nc2c1	25.1µM*	11.1%	-0.5	0.7%	-2.1%	17.8%
CCCCOc1cccc(C(=O)NNC(=S)NC2CCCCC2)c1	25.1µM*	-3.4%	1.1	-0.2%	-11.0%	-25.3%
Cc1cc(-c2ccccc2)nc2[n+]1CCN2C	28.2µM*	0.6%	-5.5	-13.1%	-0.9%	-45.8%
COc1ccc2oc(C(=O)NC(C)c3ccccn3)c(C)c2c1 (stereo unspecified)	25.1µM*	0.3%	-1.5	/	0.4%	7.1%
N#Cc1nc(Cc2ccccc2)oc1NCc1cccnc1	28.2µM*	-2.1%	0.0	0.6%	1.0%	-16.2%
COc1ccccc1C(=O)Nc1ccc(Oc2ncnc3sc(-c4ccccc4)cc23)cc1	10µM*	26.8%	-1.5	-2.7%	1.7%	9.0%
COc1ccc2c(c1)c1ncn(CCCN3CCOCC3)c(=O)c1n2C	10.9%	1.4%	-0.7	0.0%	5.3%	15.7%
COC(=O)Cc1cc(=O)n2[nH]c(C)cc2n1	-7.2%	0.3%	3.2	1.2%	4.0%	5.9%
CCSc1nc(-c2ccc(OC)cc2)n(-c2nc3ccccc3s2)n1	28.2µM*	?	4.3	0.2%	2.9%	0.5%
